Results filed as inconclusive are left out. Active and inactive are the calls of the source. Calls follow the shape of the dose curve; as a rule, active = well fitted cell-killing curve with a large enough effect; inconclusive = small, poorly fitted or top-dose-only effect; inactive = flat fitted curve, though single readings scatter.
experiment: PC3M Cytotoxicity Assay for Compounds that Inhibit the Perinuclear Compartment: Chemistry Optimization Followup; details: PC3M-GFP viability, ATPLite luminescence, 24 h; series mostly up to 46.1 µM
Text: The perinucleolar compartment (PNC) is a non-membrane-bound nuclear subdomain that is associated with but structurally distinct from the nucleolus. The PNC is a heritable trait, in which the number of PNCs per cell in daughter cells often mimics that of their mother cells. The PNC is heterogeneous in shape, is stable through interphase, disassembles during mitosis, and reassembles in early G1. The PNC is concentrated with newly synthesized RNA polymerase III (pol III) RNAs (MRP RNA, RNAse P H1 RNA, hY RNAs[hY1, 2, 5], Alu RNA, and SRP [7SL] RNA) and RNA binding proteins (nucleolin, PTB, CUG-BP, KSRP, Raver1, Raver2, and Rod). […] Extensive in vitro studies have shown that the PNC is unique to tumor cells and preferentially forms in tumor cells derived from solid tissues. Examination of cancer cell lines from various origins and malignant capacities has shown that PNC prevalence correlates with the malignancy of tumors and has the potential to be developed as a pan-cancer prognostic marker. […] Although the PNC is associated with a DNA locus and a handful of components have been identified, much remains to be investigated regarding the structure and function of the PNC and its mechanistic link to cancer. We have previously shown that PNC prevalence reduction is a valid strategy to identify compounds that can be used to study the structure and function of the PNC. It is necessary, however, to create a screening platform that is able to test a large number of compounds in an automated fashion. Here we report the development and robustness of an automated whole-cell phenotypic image-based screening assay that is capable of identifying such compounds. We conducted a followup assay to measure the effect of the lead candidates on cell health by measuring ATP levels (ATPLite). The highly metastatic PC3M-GFP reporter cell line was used in this study. NIH Chemical Genomics Center [NCGC] NIH Molecular Libraries Probe Centers Network [MLPCN] MLPCN Grant: MH082371-01A2 Assay Submitter (PI): Sui Huang, Northwestern University, Feinberg School of Medicine, Cell and Molecular Biology, Chicago, Illinois.
1. Cells at a density of 75-90% confluency in T175 flasks were harvested using 7 ml TrypLE Express cell dissociation reagent. After dissociation (5 minutes room temperature incubation) 10 ml of complete media was added to the TrypLE/cell suspension. The liquid was transferred to a 50 ml Conical tube and cells were pelleted at 1000 RPM for 5 min. Supernatant was removed and cells were resuspended to a final density of 150-200 cells/ul in complete media. 2. Cells were plated in 5 ul volume (2000 cells/well) into 1536 well White solid bottom plates and allowed to recover and adhere at 37 C in a humidified 5% CO2 incubator for 4 hours. 3. After 4 hour incubation, compound libraries (23 nl of […] in columns 5-48) were transferred to the plates in duplicate using a 1536 well pintool. Camptothecin positive control (59 uM final) was added to column 2 and 1:3 dilutions of camptothecin was added to column 3. DMSO negative controls were present in columns 1 and 4. 4. After a 24 hour incubation in the 37 C incubator, all wells were treated with 3 ul of ATPLite reagent using a multidrop combi dispenser (ThermoFisher). Bubbles that formed during dispensing were removed by spinning the plates for 1 minutre at 1500 RPM on a table top centrifuge. 5. Luminescencent signal was detected on a Viewlux CCD based imager (PerkinElmer) with a clear filter and a 30 second integration time. The PC3M cell line stably expressing the PTB-GFP was provided by Sui Huang of Northwestern University. The media and cell culture reagents were purchased from Invitrogen (Carlsbad, CA), ATPLite came from PerkinElmer.

SMILES | Potency
COCCn1cnc2c(c(-c3ccccc3)c(-c3ccccc3)n2CCc2ccccc2)c1=N | 15.8 µM (active)
CN(C)CCn1cnc2c(c(-c3ccccc3)c(-c3ccccc3)n2Cc2ccccc2)c1=N | 17.7 µM (active)
C[C@H]([C@@H](O)c1ccccc1)n1cnc2c(c(-c3ccccc3)c(-c3ccccc3)n2Cc2ccccc2)c1=N | 15.8 µM (active)
CN(C(=O)c1cccs1)c1cccnc1 | inactive
COc1ccc(Cn2c(-c3ccccc3)c(-c3ccccc3)c3c(=N)n(CCCCCO)cnc32)cc1 | 15.8 µM (active)
CCOC(CCCn1cnc2c(c(-c3ccccc3)c(-c3ccccc3)n2CCc2ccccc2)c1=N)OCC | 22.3 µM (active)
N=c1c2c(-c3ccccc3)c(-c3ccccc3)n(CCc3ccccc3)c2ncn1CCCCCO | 17.7 µM (active)
CN(C)CCCn1cnc2c(c(-c3ccccc3)c(-c3ccccc3)n2CCc2ccccc2)c1=N | 22.3 µM (active)
COc1ccc(Cn2c(-c3ccccc3)c(-c3ccccc3)c3c(=N)n(CCCCO)cnc32)cc1 | 12.5 µM (active)
N=c1c2c(-c3ccccc3)c(-c3ccccc3)n(CCc3ccccc3)c2ncn1CC1CCCO1 (stereo not given) | 11.2 µM (active)
CN(C)CCCn1cnc2c(c(-c3ccccc3)c(-c3ccccc3)n2Cc2ccccc2)c1=N | 25 µM (active)
CN(C)CCn1cnc2c(c(-c3ccccc3)c(-c3ccccc3)n2CCc2ccccc2)c1=N | 15.8 µM (active)
COc1ccc(Cn2c(NC=N[C@H](C)[C@@H](O)c3ccccc3)c(C#N)c(-c3ccccc3)c2-c2ccccc2)cc1 | 19.6 µM (active)
COC(Cn1cnc2c(c(-c3ccccc3)c(-c3ccccc3)n2CCc2ccccc2)c1=N)OC | 17.7 µM (active)
COc1ccc(Cn2c(-c3ccccc3)c(-c3ccccc3)c3c(=N)n(CC4CCCO4)cnc32)cc1 (stereo not given) | 19.9 µM (active)
N=c1c2c(-c3ccccc3)c(-c3ccccc3)n(CCc3ccccc3)c2ncn1CCCO | 15.6 µM (active)
N=c1c2c(-c3ccccc3)c(-c3ccccc3)n(CCc3ccccc3)c2ncn1[C@H](CO)Cc1ccccc1 | 19.9 µM (active)
COCCn1cnc2c(c(-c3ccccc3)c(-c3ccccc3)n2Cc2ccc(OC)cc2)c1=N | 17.7 µM (active)
N=c1c2c(-c3ccccc3)c(-c3ccccc3)n(Cc3ccccc3)c2ncn1CC1CCCO1 (stereo not given) | 19.9 µM (active)
N=c1c2c(-c3ccccc3)c(-c3ccccc3)n(CCc3ccccc3)c2ncn1C1CCC(O)CC1 (stereo not given) | 17.7 µM (active)

Source: PubChem BioAssay AID540363 (National Center for Advancing Translational Sciences (NCATS), 2011)
